According to the supplement of paper PMC4166925:
± gives the standard deviation of the averaged measurements. The full ranking holds about 33,000 sequences; the median of “E-score (dimensionless, -0.5 to 0.5)” is about -0.049, and the highest 2% start at about 0.37. Many of the other results were omitted from the sample, so the highest values are more common in it than they were.

The sequences below were run on T1, PmTbr T-box DNA-binding domain (GST fusion) (assay: PBM E-score of 8-mer (E-score (dimensionless, -0.5 to 0.5)); Tbr is Tbrain of the sea star Patiria miniata (Pm) or the sea urchin Strongylocentrotus purpuratus (Sp); higher = stronger binding preference). Conditions: the construct has about 5 more residues each side.
T1 sequence: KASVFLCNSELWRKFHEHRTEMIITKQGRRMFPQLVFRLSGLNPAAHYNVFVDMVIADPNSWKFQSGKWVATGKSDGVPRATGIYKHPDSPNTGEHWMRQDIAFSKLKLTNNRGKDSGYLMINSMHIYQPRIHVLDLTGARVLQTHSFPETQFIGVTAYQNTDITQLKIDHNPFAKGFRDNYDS
Procedure: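 Universal protein-binding microarray (Agilent AMADID 016060, 60-bp probes with a 35-bp variable region) incubated with 200 nM GST-fused Patiria miniata Tbr T-box DNA-binding domain (residues 272-466) in PBS pH 7.5. Scored for every ungapped 8-mer (given with its reverse complement) by the Universal PBM Analysis Suite as E-score (modified Wilcoxon-Mann-Whitney enrichment, range -0.5 to 0.5; >0.45 counts as bound) and Z-score of median probe intensity. Two replicate arrays (datasets 1 and 2).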
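Also: 200 nM protein in PBS on universal arrays averaged over duplicate arrays.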

Sequence	PBM E-score of 8-mer
GGGCGTTA	0.276 ± 0.0092
CTGACACA	0.344 ± 0.013
CACCTGCC	0.406 ± 0.021
AGGCGAAA	-0.0128 ± 0.028
CACACGTA	0.357 ± 0.0053
TCTCACCA	0.372 ± 0.011
ACCCCCCT	-0.152 ± 0.11
GGCACCCA	0.217 ± 0.018
GCGGTTAC	-0.0207 ± 0.021
ACAGGTGC	0.4412 ± 0.0022
AGACAGAG	-0.139 ± 0.052
CCACTTCC	0.0762 ± 0.022
CAACTCTG	0.16 ± 0.08
GTAGTCTA	-0.207 ± 0.03
ACGAGAGG	0.0873 ± 0.05
CCTTTGGC	0.0109 ± 0.046
CATTCGCA	0.3497 ± 0.0027
CAATGGAC	-0.0519 ± 0.011
TATGTCAA	0.0912 ± 0.063
CGCTCATA	-0.08565 ± 0.00083
AACACGTC	0.399 ± 0.021
CACACCCG	0.426 ± 0.019
CGTCGACA	0.26 ± 0.031
GCTATCTA	-0.0532 ± 0.092
CTAGCACC	0.449 ± 0.006

Sequence	PBM E-score of 8-mer
CTTGACAA	0.328 ± 0.0034
GTCTTCAA	-0.0747 ± 0.03
CACCTATC	0.399 ± 0.0088
GGTGACCA	0.0575 ± 0.069
GGGTGCGA	0.4765 ± 0.0031
AGATGCCA	-0.00611 ± 0.051
CCACGTTA	0.131 ± 0.0074
CCACTGCC	-0.17 ± 0.095
CACACCTG	0.478 ± 0.0049
ACTGTTAG	0.217 ± 0.017
TGTTAACA	0.38 ± 0.0039
CTCGTCCC	-0.303 ± 0.016
TACTGACA	0.1838 ± 0.00074
CTTCGCAC	0.454 ± 0.019
GGGGGTGA	0.2941 ± 0.0011
ATCACGCA	0.167 ± 0.0099
AGACCTAT	-0.2143 ± 0.00038
AGCGTGAG	0.24 ± 0.042
TAACACTA	0.382 ± 0.0057
CGTGAGAC	0.258 ± 0.044
ACCCATAT	0.0957 ± 0.013
TCGCTTCA	0.177 ± 0.02
AGTGTGAC	0.467 ± 0.0075
CCTCGCAG	0.0735 ± 0.061
AGTGTCAG	0.384 ± 0.017

Sequence	PBM E-score of 8-mer
AGGTGCCC	0.0662 ± 0.046
AAGAGGTA	-0.158 ± 0.021
ACTCACAC	0.4612 ± 0.00083
AGCGCGAG	0.319 ± 0.011
AAGGTGGT	0.3415 ± 0.002
AAGGCGAT	0.0522 ± 0.036
CTTCACAC	0.4785 ± 0.0022
ACCTGTGA	0.4002 ± 0.002
ATGGCACA	0.103 ± 0.0048
CGTGACGA	0.331 ± 0.031
ACACCTCA	0.47047 ± 0.00026
CCAAGGGA	0.0414 ± 0.029
AACACTTG	0.408 ± 0.0044
CTGCGAGA	0.212 ± 0.035
ACTTGTCA	0.4044 ± 0.0039
GTGAGAAA	0.458 ± 0.012
CGGCAGAG	0.00638 ± 0.076
GAACGCTA	0.0135 ± 0.049
AGGGGGAA	-0.14 ± 0.053
CATGCGAA	0.108 ± 0.046
CAATCGCC	-0.0698 ± 0.068
AACTTCAC	0.0623 ± 0.061
AATTGGGA	-0.0137 ± 0.033
CACGTGTA	0.2502 ± 0.00031
CGCACCGC	0.222 ± 0.063

Sequence	PBM E-score of 8-mer
GGTGCTTA	0.0849 ± 0.048
AAGCGCGG	0.0485 ± 0.038
TCGCGAAA	0.409 ± 0.025
CAAGGTCA	0.0991 ± 0.0032
CCTTATGC	-0.139 ± 0.041
CCCTAATA	-0.219 ± 0.027
CTCGCAGA	0.00155 ± 0.054
CACCTGAG	0.37535 ± 0.00034
CGTAACAC	0.365 ± 0.011
GTAGAGCA	-0.196 ± 0.024
AGCTTCAT	-0.00536 ± 0.11
AAACCTTA	-0.0234 ± 0.053
CGCGCATC	0.0691 ± 0.012
AGCAACAT	-0.000465 ± 0.079
AATGACGG	-0.0819 ± 0.0024
AATGGTCG	-0.249 ± 0.14
AGAAGGGC	-0.11 ± 0.013
CTGACAAA	0.12 ± 0.038
TACGCACA	-0.0799 ± 0.0095
ACAAGAGG	-0.108 ± 0.048
GTGAGAGA	0.319 ± 0.015
CGTTAACC	0.0384 ± 0.0052
GCTAGCAA	0.144 ± 0.015
GACCTCAC	0.0743 ± 0.032
GGCGACAC	0.402 ± 0.019

Sequence	PBM E-score of 8-mer
CAAAGGTA	-0.133 ± 0.035
ATTTCGAG	0.09258 ± 0.00026
AAAGTGAC	0.392 ± 0.012
AACAGCCC	-0.015 ± 0.027
ATATGTCG	0.134 ± 0.029
AGCTATCC	-0.334 ± 0.059
AATGCGCA	-0.0568 ± 0.095
ACACCCAA	0.368 ± 0.035
GCTGTCAA	0.323 ± 0.014
CCACATCC	-0.102 ± 0.032
AAAGACAA	-0.172 ± 0.069
ACTCGAAC	-0.0874 ± 0.031
ACAGGGCG	0.0776 ± 0.037
CCTCGGTC	0.0608 ± 0.12
AGCGTGAT	0.207 ± 0.025
GCGTTAAC	0.275 ± 0.056
CGTGCCAA	0.324 ± 0.0048
ACGAGGTC	-0.113 ± 0.027
TACCTCCA	-0.00358 ± 0.099
GATAACAA	0.212 ± 0.042
GATGCCAC	0.182 ± 0.072
CCGGTGTC	0.247 ± 0.0031
GACCTACC	-0.153 ± 0.0062
CCCAGGGG	-0.162 ± 0.093
CCTGTCAA	0.309 ± 0.024

Sequence	PBM E-score of 8-mer
AGTTCTTC	-0.293 ± 0.02
CAACGCTC	-0.0448 ± 0.0033
CGATGTTA	-0.192 ± 0.016
GAGTTACA	0.0401 ± 0.024
AGGTGTTG	0.4891 ± 0.0019
AGCTGTGG	0.0136 ± 0.075
TTGTCAAA	0.144 ± 0.09
GCCCACTA	-0.0431 ± 0.011
ACACACCA	0.285 ± 0.011
CTGGCACC	0.411 ± 0.018
CAAGCTCC	-0.181 ± 0.059
GGCTAACA	0.179 ± 0.019
GGGTCTGA	-0.157 ± 0.028
ATCACAGC	0.211 ± 0.024
CTCACAAC	0.3462 ± 0.0029
AGGTGCAA	0.4484 ± 0.0012
CGTGCGGA	0.0633 ± 0.03
GTAGAACA	-0.0515 ± 0.048
CGTGCCAC	0.274 ± 0.03
CGAGTGCA	-0.0272 ± 0.087
AACACGTT	0.386 ± 0.014
CTCGCGCC	0.401 ± 0.013
ATTAGAAG	-0.226 ± 0.053
GTGTGCTA	0.3066 ± 0.0011
TCAGTCGA	-0.0383 ± 0.035

Sequence	PBM E-score of 8-mer
CGTGTCAG	0.31284 ± 0.00018
AACTGACG	0.102 ± 0.036
CGCCTAAG	0.0221 ± 0.02
TCACTTCA	0.186 ± 0.021
ATACCTAC	-0.172 ± 0.0048
AAGATGGA	-0.228 ± 0.058
CGTGTGAG	0.363 ± 0.013
GCGCGACA	0.36 ± 0.023
GGAGAGCC	-0.27 ± 0.039
GGCGAGAA	0.339 ± 0.005
CCACTTCG	0.254 ± 0.028
AGTTCACC	-0.0448 ± 0.0017
ACTGTCAG	0.129 ± 0.034
ATGAATCA	-0.129 ± 0.0053
GTGCGAAA	0.4814 ± 0.0014
ACGTGTTG	0.3744 ± 0.0004
GCTCTATA	-0.25 ± 0.048
ACTCACAT	-0.0309 ± 0.043
CCACCACC	0.107 ± 0.044
ACTGAACG	-0.315 ± 0.091
CGGAAGGA	-0.209 ± 0.012
CACCAGGG	0.0472 ± 0.096
AAGGGGGG	-0.444 ± 0.023
